Each structure is given as a SMILES string. About 83,000 compounds went through this panel and 20% of them were active in at least one assay; those are over-represented in the sample as a whole.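 The test compound was applied at a single concentration to cells in 96-well plates for 48 hours, and percent growth was recorded.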 Unmarked numbers belong to inactive results. Activity calls are given as the source filed them. The calls were made as follows: active = growth percent below 10; inactive = the rest.

Some test systems named below: HCT-15 colon; HT29 colon; SNB-75 CNS; SNB-19 CNS; U251 CNS; PC-3 prostate; SK-MEL-5 melanoma; UACC-62 melanoma; LOX IMVI melanoma; SK-MEL-28 melanoma; SK-MEL-2 melanoma; EKVX NSCLC; SN12C renal; UO-31 renal; TK-10 renal; ACHN renal; CAKI-1 renal; CCRF-CEM leukemia; A498 renal; MOLT-4 leukemia.
Holding throughout (test): NCI-60 one-dose screen, 48 h (100 = growth as untreated, 0 = no growth, -100 = all killed)
Settings in all cases: 10 µM unless noted

On to `C=CC(=O)N[C@H](/C=C/C(=O)OCC)Cc1ccc(-c2cc(Cl)cc(Cl)c2)cc1`, for which the growth in the experiment on HCT-15 colon is 79.2%; in the experiment with HT29 colon, 86.9%; with SNB-75 CNS it was 82.5%; in the experiment with SNB-19 CNS it was 91.1%; with U251 CNS, 79%; with PC-3 prostate, 60.7%. The growth in the experiment on SK-MEL-5 melanoma was 72.8%; with UACC-62 melanoma it was 60.9%; with LOX IMVI melanoma it was 86.7%; in the experiment with SK-MEL-28 melanoma, 113%; with SK-MEL-2 melanoma, 90.4%; in the experiment on EKVX NSCLC, 91%. Moreover, the growth in the experiment on SN12C renal was 88.6%; in the experiment on UO-31 renal, 56.7%; in the experiment on TK-10 renal, 89.1%; in the experiment on ACHN renal, 90.1%; in the experiment on CAKI-1 renal, 79.4%; in the experiment with CCRF-CEM leukemia, 79.3%.
Consider `COc1cc(Cn2c(SCCC(=O)Nc3ccc(F)cc3)nc3ccccc3c2=O)cc(OC)c1OC`, for which the growth with HCT-15 colon was 79%; with HT29 colon, 86.9%; in the experiment with SNB-75 CNS, 80.3%; with SNB-19 CNS, 80.4%; in the experiment with U251 CNS, 95.2%; in the experiment with PC-3 prostate it was 75.8%. For the same molecule, the growth was 85% with SK-MEL-5 melanoma; 76.4% in the experiment on UACC-62 melanoma; 90.9% in the experiment on LOX IMVI melanoma; 99.8% in the experiment with SK-MEL-28 melanoma; 81.3% with SK-MEL-2 melanoma; 82.9% in the experiment on SN12C renal. In addition, the growth in the experiment with UO-31 renal is 53.7%; in the experiment on TK-10 renal, 101%; in the experiment with ACHN renal, 81.9%; in the experiment with CAKI-1 renal it was 74%; in the experiment on A498 renal, 63.3%; in the experiment on CCRF-CEM leukemia, 86.8%. Besides, the growth in the experiment on MOLT-4 leukemia is 49%.
As for `Nc1c(C(=O)Nc2cccc(C(F)(F)F)c2)sc2nc3c(cc12)CCCCC3`, the growth is 50.5% in the experiment with HCT-15 colon; 20.6% in the experiment with HT29 colon; -38.2% (active) in the experiment with SNB-75 CNS; 44.8% in the experiment with SNB-19 CNS; -57% (active) in the experiment with U251 CNS; 53% with PC-3 prostate. The growth with SK-MEL-5 melanoma was 0.77% (active); with UACC-62 melanoma, 12.8%; in the experiment with LOX IMVI melanoma it was 8.87% (active); in the experiment on SK-MEL-28 melanoma, 20.8%; in the experiment with SK-MEL-2 melanoma, 39.4%; in the experiment with SN12C renal it was 2.78% (active). The growth in the experiment on UO-31 renal was -39.8% (active); in the experiment with TK-10 renal, -16.2% (active); in the experiment with ACHN renal, -67.4% (active); with CAKI-1 renal, 16.2%; in the experiment with A498 renal, -21.8% (active); in the experiment on CCRF-CEM leukemia it was 61.9%. Also, in the experiment with MOLT-4 leukemia, the growth was 83%.
On to `CC1Cc2c(N(C)C)ncnc2N(C)c2ccc(Cl)cc21` (centres undefined), for which the growth is 18.8% in the experiment with HCT-15 colon; 10.8% in the experiment on HT29 colon; -12.4% (active) with SNB-75 CNS; 39.1% with SNB-19 CNS; 27.3% in the experiment on U251 CNS; 32.9% in the experiment on PC-3 prostate. In addition, the growth with SK-MEL-5 melanoma is 11.1%; in the experiment with UACC-62 melanoma, 33.2%; in the experiment on LOX IMVI melanoma, 35.8%; with SK-MEL-28 melanoma, 52.4%; in the experiment with SK-MEL-2 melanoma it was 27.3%; with EKVX NSCLC, 29.3%. The growth is 47.9% in the experiment with SN12C renal; 59.4% in the experiment on UO-31 renal; 31.8% in the experiment on TK-10 renal; 47.1% in the experiment with ACHN renal; 25.1% in the experiment with CAKI-1 renal; 18.1% in the experiment on CCRF-CEM leukemia. Moreover, in the experiment on MOLT-4 leukemia, the growth was 28.2%.
For `NS(=O)(=O)c1ccc(CN2C(=O)c3cccc4cccc(c34)C2=O)cc1`, the growth was 88.5% in the experiment with HCT-15 colon; 102% in the experiment on HT29 colon; 83.9% in the experiment with SNB-75 CNS; 100% with SNB-19 CNS; 99% in the experiment on U251 CNS; 93.3% in the experiment on PC-3 prostate. Also, the growth was 96.8% in the experiment on SK-MEL-5 melanoma; 97.1% with UACC-62 melanoma; 96.2% in the experiment with LOX IMVI melanoma; 113% in the experiment on SK-MEL-28 melanoma; 93% in the experiment on SK-MEL-2 melanoma; 93.1% in the experiment with SN12C renal. Further, the growth was 57.3% in the experiment with UO-31 renal; 81.8% with TK-10 renal; 88.1% in the experiment with ACHN renal; 75.9% in the experiment on CAKI-1 renal; 108% in the experiment on A498 renal; 85.8% in the experiment on CCRF-CEM leukemia.
With `Cc1ccc(-c2csc3nc(C)c(CCCl)c(=O)n23)cc1`, the growth in the experiment with HCT-15 colon is 98.5%; with HT29 colon, 105%; with SNB-75 CNS, 74.7%; in the experiment on SNB-19 CNS, 100%; in the experiment with U251 CNS, 106%; with PC-3 prostate, 83.5%. In addition, the growth was 89.7% with SK-MEL-5 melanoma; 88.2% in the experiment on UACC-62 melanoma; 89.1% in the experiment with LOX IMVI melanoma; 113% in the experiment on SK-MEL-28 melanoma; 94.5% in the experiment on SK-MEL-2 melanoma; 76.8% in the experiment with EKVX NSCLC. Besides, the growth is 101% in the experiment with SN12C renal; 70.4% in the experiment with UO-31 renal; 113% with TK-10 renal; 99% with ACHN renal; 88% with CAKI-1 renal; 104% in the experiment on CCRF-CEM leukemia. Also, the growth in the experiment on MOLT-4 leukemia was 85.6%.
For the molecule `N#Cc1ncc(-c2ccc(F)c(F)c2F)c(NC2CCCCCC2)n1`, the growth was 76.1% with HCT-15 colon; 95.6% with HT29 colon; 72.2% with SNB-75 CNS; 78.6% in the experiment on SNB-19 CNS; 59.1% in the experiment on U251 CNS; 75.7% with PC-3 prostate. In addition, the growth was 89.9% in the experiment on SK-MEL-5 melanoma; 71.2% in the experiment with UACC-62 melanoma; 84.6% in the experiment with LOX IMVI melanoma; 94% in the experiment with SK-MEL-28 melanoma; 95.8% in the experiment with SK-MEL-2 melanoma; 78.2% in the experiment on SN12C renal. The growth in the experiment with UO-31 renal was 68.9%; with TK-10 renal, 91.5%; with ACHN renal, 84.7%; in the experiment on CAKI-1 renal, 79%; in the experiment on A498 renal, 124%; with CCRF-CEM leukemia it was 33.4%.
Take `Oc1ccc(Cl)cc1-c1cc(-c2ccc(Cl)cc2)n[nH]1`: the growth in the experiment with HCT-15 colon was 25%; in the experiment with HT29 colon, 103%; with SNB-75 CNS, 59.1%; in the experiment with SNB-19 CNS, 81.2%; in the experiment on U251 CNS it was 59.3%; in the experiment on PC-3 prostate, 45.6%. Moreover, the growth in the experiment with SK-MEL-5 melanoma is 70.9%; in the experiment with UACC-62 melanoma it was 64%; with LOX IMVI melanoma, 58.2%; in the experiment on SK-MEL-28 melanoma it was 87.6%; in the experiment with SK-MEL-2 melanoma it was 90.7%; with SN12C renal, 61.5%. The growth with UO-31 renal is 29%; in the experiment with TK-10 renal it was 102%; in the experiment with ACHN renal it was 52.8%; in the experiment on CAKI-1 renal, 47.7%; in the experiment with A498 renal it was 84.3%; in the experiment on CCRF-CEM leukemia, 36.7%. Also, the growth with MOLT-4 leukemia was 39.5%.

Values taken from PubChem BioAssay (NCI).
